FEN1 inh: qHTS Assay for the Inhibitors of Human Flap endonuclease 1 (FEN1); P39748; Recombinant FEN1 flap cleavage, fluorescence, 15 min; Potency, µM (series often up to 114 µM), hits mostly inhibitors; 390,000 tested, 0.35% active; AID 588795, 2011; note: nearly all actives have a fitted effect of over 65% in size
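Reaction started by adding substrate (50 nM final) to 10 nM enzyme after 15 min room-temperature compound preincubation. Reads at 0 and 15 min, with data normalized and fitted to a four-parameter Hill equation.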
Pol beta inh: qHTS Assay for Inhibitors of DNA Polymerase Beta; P06746; Pol beta primer extension/strand displacement, fluorescence kinetic; Potency, µM (titrated, usually from 114 µM), most hits filed as inhibitors; 340,000 tested, 1.3% active; AID 485314, 2010
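Enzyme-only controls used 10 nM Pol beta; buffer lacking enzyme served as negative control. Compound preincubated 15 min, then 50 nM substrate added; 0 and 10 min reads at room temperature.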
Pol kappa inh-1: qHTS for Inhibitors of Polymerase Kappa | DNA polymerase kappa (Homo sapiens), Q9UBT6 | purified Pol kappa, fluorescent DNA synthesis assay, 10 min | Potency, µM (series often up to 107 µM), most hits filed as inhibitors | 400,000 tested, 0.53% active
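Enzyme at 10 nM met test compounds for 15 min at room temperature. Substrate addition (50 nM final) began the reaction, which was monitored by fluorescence at 0 and 10 min.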
Pol eta inh-1: qHTS for Inhibitors of Polymerase Eta. DNA polymerase eta (Homo sapiens), Q9Y253. recombinant Pol eta, fluorescent DNA replication assay. Potency, µM (titrated, usually from 114 µM), most hits filed as inhibitors. 390,000 tested, 1.2% active. AID 588591, 2011
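Fluorescent replication assay: 50 nM final substrate added after a 15 min room-temperature compound preincubation with 10 nM enzyme. Signal taken at 0 min and again at 10 min.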
WRN helicase inh: qHTS for Inhibitors of WRN Helicase. WRN helicase unwinding, fluorescent forked duplex, kinetic. AID 651768, 2012. 360,000 tested, 0.46% active. Potency, µM (titrated, usually from 114 µM), actives largely listed as inhibitors; note: nearly all actives have a fitted effect of over 55% in size
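Kinetic fluorescence helicase assay: unwinding of a quenched forked DNA duplex (100 nM final) with 2 mM ATP final raises red fluorescence (525/598 nm). Compounds sat 15 min at room temperature with 20 nM WRN beforehand.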
POLI inh: qHTS for Inhibitors of Polymerase Iota | Potency, µM (series often up to 115 µM), usual class: inhibitors | AID 588590, 2011 | DNA polymerase iota (Homo sapiens), Q9UNA4 | 390,000 tested, 1% active | Pol iota fluorescent replication assay, 10 min
Target sequence (Q9UNA4 whole entry, looked up): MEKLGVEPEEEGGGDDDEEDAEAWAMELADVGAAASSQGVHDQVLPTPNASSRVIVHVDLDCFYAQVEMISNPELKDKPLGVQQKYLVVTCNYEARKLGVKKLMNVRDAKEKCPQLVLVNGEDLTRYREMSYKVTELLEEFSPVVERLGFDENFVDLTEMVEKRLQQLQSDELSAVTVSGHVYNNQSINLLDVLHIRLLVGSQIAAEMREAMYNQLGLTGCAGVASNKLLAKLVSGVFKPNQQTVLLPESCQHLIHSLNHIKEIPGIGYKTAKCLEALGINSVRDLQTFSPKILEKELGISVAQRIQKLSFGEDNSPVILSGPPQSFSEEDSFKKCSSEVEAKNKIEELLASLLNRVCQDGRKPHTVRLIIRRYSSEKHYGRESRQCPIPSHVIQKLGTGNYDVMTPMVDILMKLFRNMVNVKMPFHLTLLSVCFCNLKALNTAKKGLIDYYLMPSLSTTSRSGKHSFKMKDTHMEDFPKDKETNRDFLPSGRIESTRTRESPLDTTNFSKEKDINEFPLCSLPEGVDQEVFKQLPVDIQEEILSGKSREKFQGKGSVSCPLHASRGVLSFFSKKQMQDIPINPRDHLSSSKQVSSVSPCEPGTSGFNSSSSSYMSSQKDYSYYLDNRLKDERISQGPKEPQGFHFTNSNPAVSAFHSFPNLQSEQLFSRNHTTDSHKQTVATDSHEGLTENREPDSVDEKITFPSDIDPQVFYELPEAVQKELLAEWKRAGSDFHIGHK
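Pol iota at 10 nM preincubated 15 min with compounds at room temperature; reaction started with fluorescent substrate, 50 nM final. Fluorescence read kinetically at 0 and 10 min; buffer-only wells as negative control.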
Pol kappa inh-2: qHTS for Inhibitors of Polymerase Kappa: Confirmatory Assay for Cherry-picked Compounds; purified Pol-kappa, fluorescent strand-displacement substrate; Potency, µM, actives largely listed as inhibitors; 920 tested, 76% active; shares compounds with Pol eta inh-1
Pol eta inh-2: qHTS for Inhibitors of Polymerase Eta: Confirmatory Assay for Cherry-picked Compounds | shares compounds with Pol eta inh-1 | Pol eta primer extension, TAMRA/BHQ fluorescence, 10 min | Potency, µM, actives largely listed as inhibitors | 2,600 tested, 64% active | AID 720502, 2013
Large screens that a line does not name were inactive (follow-up assays come after a bar, where shown). Most compounds without a hit are left out; they make up all but 2.4% or so of the library. Calls come from the whole dose curve; as a rule, active = well fitted curve in the direction sought with a large enough effect; inconclusive = small, poorly fitted or top-dose-only effect, or another doubt; inactive = no such curve, though single readings can be large; an effect the other way counts as inactive or inconclusive.

COC(=O)c1c(Cl)c2n3ccccc3c(C)c(-c3ccccc3)c-2c1C(=O)OC	Pol eta inh-1 inconclusive, WRN helicase inh inconclusive, POLI inh inconclusive
COCCn1c(=O)c(-c2cccs2)nc2cnc(OC)nc21	none (no result: FEN1 inh, Pol beta inh, Pol eta inh-1, WRN helicase inh, POLI inh)
COc1ccc(CNC(=O)C2CCN(C(=O)c3ccc(-n4ccc5ccccc54)s3)CC2)cc1	none (no result: WRN helicase inh)
CCCCC(=NCCc1c(C)[nH]c2ccccc12)C1=C(O)CC(c2ccccc2)CC1=O (centres undefined)	none
CC(=O)OCC(=O)C1CCC2C3CC=C4CC(O)CCC4(C)C3CCC12C (centres undefined)	none (no result: Pol beta inh)
O=c1c2ccccc2sn1-c1cccc(Cl)c1	none (no result: FEN1 inh, Pol beta inh, Pol kappa inh-1, POLI inh)
Cc1ccc(-n2c3nc(=O)[nH]c(=O)c-3cc3cc([N+](=O)[O-])ccc32)cc1C	FEN1 inh inconclusive, Pol eta inh-1 20µM, WRN helicase inh inconclusive | Pol eta inh-2 inconclusive
c1cc(N2CCOCC2)ccc1-c1ccc2nncn2c1	none (no result: FEN1 inh, Pol beta inh, Pol kappa inh-1, Pol eta inh-1, POLI inh)
Cc1nnc(SCC2=C(C(=O)O)N3C(=O)C(NC(=O)c4cc(F)c(F)cc4Cl)C3SC2)s1 (centres undefined)	Pol beta inh inconclusive, Pol kappa inh-1 inconclusive, Pol eta inh-1 20µM, POLI inh inconclusive | Pol eta inh-2 33.8
CC(C)(C)OC(=O)N1CCC(c2c(C(=O)NCCN3CCC(Cc4ccccc4)CC3)cnn2-c2cccc(Cl)c2)CC1	none (no result: WRN helicase inh)
CN(C)CCCN(C(=O)c1cc2cc([N+](=O)[O-])ccc2s1)c1nc2cc3c(cc2s1)OCCO3	FEN1 inh inconclusive, Pol kappa inh-1 inconclusive, Pol eta inh-1 inconclusive, WRN helicase inh inconclusive (no result: Pol beta inh) | Pol kappa inh-2 59.7
Cc1nn(C)c(C)c1N1C(=O)c2cccc3c(N)ccc(c23)C1=O	WRN helicase inh inconclusive
COCCn1c(SC(C)C(=O)NCC2CCCO2)nc2sc3c(c2c1=O)CCC3 (centres undefined)	Pol eta inh-1 inconclusive, POLI inh inconclusive (no result: Pol beta inh) | Pol eta inh-2 inconclusive
c1ccc2c(c1)OCC(c1nnc3sc(-c4cnccn4)nn13)O2 (centres undefined)	Pol eta inh-1 89.1µM, POLI inh inconclusive | Pol eta inh-2 inconclusive
CCC(C(=O)NC1C(=O)N2C(C(=O)O)=C(CSc3nnc(C)s3)CSC12)c1ccccc1 (centres undefined)	Pol eta inh-1 inconclusive (no result: Pol beta inh)
CS(=O)(=O)N1Cc2ccccc2CC1C(=O)O (centres undefined)	Pol beta inh 17.8µM, Pol kappa inh-1 inconclusive, Pol eta inh-1 8.91µM, POLI inh inconclusive | Pol eta inh-2 60.1
CCCCN1CC(c2nc3ccccc3n2CCCCOc2c(C)cccc2C)CC1=O (centres undefined)	none (no result: WRN helicase inh)
Cc1nnc(SCC2=C(C(=O)O)N3C(=O)C(NC(=O)Cn4nc(C(F)F)c(Cl)c4C)C3SC2)s1 (centres undefined)	Pol beta inh 25µM, Pol kappa inh-1 50µM, Pol eta inh-1 20µM, WRN helicase inh inconclusive | Pol eta inh-2 76
O=C(Nc1sc2c(c1C(=O)O)CCC2)c1ccccc1	Pol beta inh 20µM, Pol kappa inh-1 inconclusive, Pol eta inh-1 12.6µM, WRN helicase inh inconclusive, POLI inh inconclusive | Pol eta inh-2 75.7
CC(C)(C)n1ncc2c(=O)n(Cc3ccccc3C#N)cnc21	none (no result: Pol beta inh, Pol eta inh-1, WRN helicase inh)
O=C(O)c1cccc(-n2cccc2/C=C\[N+](=O)[O-])c1	FEN1 inh inconclusive, Pol beta inh inconclusive, Pol kappa inh-1 50.1µM, Pol eta inh-1 20µM, WRN helicase inh inconclusive, POLI inh inconclusive | Pol eta inh-2 60.1
O=C(O)/C=C/c1ccc(S(=O)(=O)Nc2ccc3[nH]c(=O)[nH]c3c2)cc1	Pol eta inh-1 25.1µM, WRN helicase inh inconclusive, POLI inh inconclusive | Pol eta inh-2 inconclusive
COc1ccccc1/C=C1/SC(=O)N(CCC(=O)Nc2ccc(S(=O)(=O)Nc3nccs3)cc2)C1=O	FEN1 inh inconclusive, Pol beta inh inconclusive, Pol eta inh-1 20µM, WRN helicase inh inconclusive, POLI inh 50.1µM | Pol eta inh-2 inconclusive
CN(C)CCCN(C(=O)c1ccc([N+](=O)[O-])s1)c1nc2cc3c(cc2s1)OCCO3	Pol beta inh inconclusive
CCC(=O)N1CCc2cc(CNS(=O)(=O)c3ccc(Cl)s3)ccc21	none (no result: WRN helicase inh)
CCC(=O)N1CCc2cc(Br)cc(S(=O)(=O)CCC(=O)NCCc3ccccc3Cl)c21	Pol beta inh inconclusive, Pol eta inh-1 inconclusive (no result: WRN helicase inh) | Pol kappa inh-2 33.6 | Pol eta inh-2 75.7
CCNc1nc(NCC)n2c(SCC(=O)Nc3ccc(CC)cc3)nnc2n1	WRN helicase inh inconclusive (no result: Pol beta inh)
O=C(CCCN1C(=O)/C(=C/c2cccs2)SC1=S)Nc1cccnc1	none
CC(/C=C1\SC(=S)N(CCC(=O)Nc2cccc(C(=O)O)c2)C1=O)=C\c1ccccc1	Pol beta inh inconclusive, Pol eta inh-1 inconclusive, WRN helicase inh 79.4µM | Pol kappa inh-2 inconclusive | Pol eta inh-2 inconclusive
Cc1ccc(N2CC(C(=O)Nc3nnc(SCc4ccccn4)s3)CC2=O)cc1 (centres undefined)	none
COC(=O)CCC/C=C1/SCC(NC(=O)c2ccccc2)C1O (centres undefined)	Pol kappa inh-1 inconclusive, Pol eta inh-1 inconclusive, POLI inh inconclusive
COCCCn1c(Cc2csc(Nc3cccc(Cl)c3)n2)nnc1SCC(=O)OC	Pol beta inh 25µM, Pol kappa inh-1 40µM, Pol eta inh-1 20µM, POLI inh 22µM | Pol kappa inh-2 17 | Pol eta inh-2 38
Cc1nnc(SCC2=C(C(=O)O)N3C(=O)C(NC(=O)COc4ccccc4)C3SC2)s1 (centres undefined)	Pol kappa inh-1 79.4µM, Pol eta inh-1 10µM, WRN helicase inh inconclusive, POLI inh inconclusive (no result: Pol beta inh) | Pol kappa inh-2 inconclusive | Pol eta inh-2 37.9
CCC(=O)N1CCc2cc(Br)cc(S(=O)(=O)CCC(=O)NCCc3ccc(C)cc3)c21	none (no result: WRN helicase inh)
COc1cc(Br)c(C(=O)c2nccc3cc(OC)c(OC)cc23)cc1OC	Pol eta inh-1 79.4µM, POLI inh 1.78µM | Pol eta inh-2 inconclusive
COc1ccc(-c2ccc(CN3C(C)C(=O)N(Cc4cn(CCC5OCCO5)nn4)CCS3(=O)=O)cc2)cc1 (centres undefined)	Pol eta inh-1 28.2µM (no result: FEN1 inh, Pol beta inh, Pol kappa inh-1, POLI inh) | Pol kappa inh-2 inconclusive | Pol eta inh-2 inconclusive
CCc1ccc(NC(=O)CCc2nnc3n(C)c(=O)c4sccc4n23)cc1	none (no result: WRN helicase inh)
Cc1cccc(NC(=O)CN2C(=O)COc3ccc(S(=O)(=O)N4CCC(C)CC4)cc32)c1C	none (no result: WRN helicase inh)

Assay outcomes as filed in PubChem.
